From paper PMC7819943, “Rice protein-binding microarrays: a tool to detect cis-acting elements near promoter regions in rice”
Over roughly 68,000 sequences, “fluorescence intensity (a.u.)” has its median near 9,100; the highest 2% begin near 16,000. Only a selection was taken, and the highest values are over-represented in it overall.

Biological target: OsWRKY34 (Oryza sativa, UniProt Q0JBA9 1-250)
Test: protein-binding microarray (RPBM); PBS, 2% BSA, 51.3 ng/ul salmon testes DNA, 50 uM zinc acetate, 200 nM TF, 25 C, 1 h; high values mean tight binding
Conditions: protein: recombinant; tags: N-terminal polyhistidine and DsRed monomer fusion (pET32a); label: CyDye5-dUTP incorporated in the synthesized complementary strand; 3' TTTTT single-stranded linker to array surface; dsDNA, one strand shown
Method in brief: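 Using Ni–NTA, transcription factors fused N-terminally to polyhistidine and DsRed were purified after expression in E. coli BL21-CodonPlus. These were incubated at 200 nM with a blocked, double-stranded custom Agilent array for 1 h at 25 °C in a buffer containing 50 µM zinc acetate, and the array was washed. The binding signal is per-feature fluorescence intensity (arbitrary units) on an Axon 4000B scanner.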

Chain of OsWRKY34 (Q0JBA9 entry or part of it): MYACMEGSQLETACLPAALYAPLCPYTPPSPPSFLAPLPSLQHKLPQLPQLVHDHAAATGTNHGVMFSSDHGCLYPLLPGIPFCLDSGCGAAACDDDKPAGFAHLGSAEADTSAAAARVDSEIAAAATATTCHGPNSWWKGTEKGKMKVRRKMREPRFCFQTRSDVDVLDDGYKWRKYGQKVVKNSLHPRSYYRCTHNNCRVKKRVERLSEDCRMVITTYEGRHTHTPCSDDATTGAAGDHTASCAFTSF

Sequence | binding signal
ATGGTCAAACATGTGAGAAAAAGTCAACGGCGTCATCTATCGGAGTCACCTAGTGCAG | 19600 fluorescence intensity (a.u.)
CGCCTTCGCCTCCGGCCCCTTATATGGCGTGGCGGGGAGGCGGAGTCACCTAGTGCAG | 8930 fluorescence intensity (a.u.)
GTTCTCGGTGTGTACTTGGTCCATCAGTCTCTTCAGATCTCGGAGTCACCTAGTGCAG | 8120 fluorescence intensity (a.u.)
TTATAAGATGTTTTGACTTTGGTCAAAGTCAAACTATTTCCGGAGTCACCTAGTGCAG | 16600 fluorescence intensity (a.u.)
TATGTGCTAAAAAGTCAACGGTGTCAAACATTTCGAAACGCGGAGTCACCTAGTGCAG | 14000 fluorescence intensity (a.u.)
TCTTGTGTACGTTGTGTGTTGTCATTGTGTGTCTGTCTTACGGAGTCACCTAGTGCAG | 17200 fluorescence intensity (a.u.)
GAACGGTCAAACATGTGCTAAAAAGTCAACGGTGTCAAACCGGAGTCACCTAGTGCAG | 10100 fluorescence intensity (a.u.)
CTTTTGCAACTCAAGCTACTATATCTATGATGGCATCTGACGGAGTCACCTAGTGCAG | 8400 fluorescence intensity (a.u.)
CTCTCCTCTCCTCGCTTCTTCGTCTCGCTTGCTCGCTCGCCGGAGTCACCTAGTGCAG | 8550 fluorescence intensity (a.u.)
CCACCGGCGGGCCCCACCATCTTGACTCCTCTCTGTGATCCGGAGTCACCTAGTGCAG | 8610 fluorescence intensity (a.u.)
AAGCAGCAAAAGTCACACATACACTCTCTCTGCTACTACTCGGAGTCACCTAGTGCAG | 8160 fluorescence intensity (a.u.)
CCCCTATTTTGTTACCTCATTATTCTCGTATTCCCCTTTTCGGAGTCACCTAGTGCAG | 9810 fluorescence intensity (a.u.)
AGACATTTTTCTTTCTCGTGGATATTTACGCCTTTCTTGACGGAGTCACCTAGTGCAG | 8790 fluorescence intensity (a.u.)
CTGCCATCGCGTCGGCGTCGCGCCGCTGCCGTTGACCGTGCGGAGTCACCTAGTGCAG | 16700 fluorescence intensity (a.u.)
TGGTTTGGTTACTGGTTTAGTGCTTGAATTAATGTGGCACCGGAGTCACCTAGTGCAG | 18400 fluorescence intensity (a.u.)
TACTATTTTTTTCTATAACTATTTATGTCACATGTAAATACGGAGTCACCTAGTGCAG | 8300 fluorescence intensity (a.u.)
GCGGCGGGGTTCCTATCCATGGTTTTTTCGGGCTTGTCCACGGAGTCACCTAGTGCAG | 18900 fluorescence intensity (a.u.)

Sequence | binding signal
CTAATCCTCCTGCTCCATCTCGATCCACATAACGATCCACCGGAGTCACCTAGTGCAG | 8470 fluorescence intensity (a.u.)
CTAGTCCTTCGTTTGAGTCCTTATATAACATTGATAGTACCGGAGTCACCTAGTGCAG | 8500 fluorescence intensity (a.u.)
TGACGCCGTTGGTTTTTTTAAACATGTTTGACCATTCGTCCGGAGTCACCTAGTGCAG | 8990 fluorescence intensity (a.u.)
GTGTGTTGTTGTTCTTGTTTTGGTTCTTTTCTAGTAGTATCGGAGTCACCTAGTGCAG | 8750 fluorescence intensity (a.u.)
GATTCCTTCCTTTTGTTTTTGGGCCGAATTCTCCTTCTTTCGGAGTCACCTAGTGCAG | 13000 fluorescence intensity (a.u.)
GCCAGTTAGGGACCTAGGGACTTGGGTTGGGCGGGAACTTCGGAGTCACCTAGTGCAG | 14100 fluorescence intensity (a.u.)
TTTTCTTTCTTTTTCTTTTTTTTTATCGTTTTGTTCTTCTCGGAGTCACCTAGTGCAG | 10500 fluorescence intensity (a.u.)
CCTCTTCGAAGCCGTGAAATCTCAGCCGTCCATCCATGATCGGAGTCACCTAGTGCAG | 9040 fluorescence intensity (a.u.)
AACAAGGGAGGGAGGGGCGGCGATCTCCATCTGGCGAGCACGGAGTCACCTAGTGCAG | 10900 fluorescence intensity (a.u.)
CACATGTCATTGTCACACACACGCGCGCCCCATTGGACATCGGAGTCACCTAGTGCAG | 9860 fluorescence intensity (a.u.)
CTCACGCGCTGCACCGCCGATACCCCACCCGCTGCTAGTTCGGAGTCACCTAGTGCAG | 8670 fluorescence intensity (a.u.)
GAAAACCTAGGGTTAGGTTTGGTGGGGTTGGCAGCTTTCGCGGAGTCACCTAGTGCAG | 16400 fluorescence intensity (a.u.)
CCATTCTTTCATCTCGCTTCACCTCATCGCCATTGCCATCCGGAGTCACCTAGTGCAG | 8810 fluorescence intensity (a.u.)
GCATGGTGGCGGCGGGAAGGAGGAGTGGGGCGGCGGGTGCCGGAGTCACCTAGTGCAG | 16100 fluorescence intensity (a.u.)
ATTTGCATGACATATATCATTACTACATTATTTTATATAGCGGAGTCACCTAGTGCAG | 8930 fluorescence intensity (a.u.)
GATGTGAATCACCCTTTGCTTTGCTGAATCTACTCCTACACGGAGTCACCTAGTGCAG | 10600 fluorescence intensity (a.u.)
